Screening results from PubChem BioAssay.
In the library only some 4.2% were active in any assay of this set; here they are far more common.
SW480 rereplic = inducers of DNA re-replication in SW480 colon cancer cells; SW480 DNA re-replication, Hoechst DNA content imaging, 48 h; Potency, µM (top dose mostly 46.1 µM), most hits filed as activators; 340,000 tested, 1.8% active; AID 624297; note: nearly all actives have a fitted effect of over 55% in size
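Per well, 250 cells were exposed to pinned compound for 48 hr. Nuclear DNA was visualised with Hoechst (40 min, 37 C) and total object intensity recorded by fluorescence scanning.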
MCF10A rereplic = DNA re-replication induction in MCF 10a cells | Potency, µM (highest dose often 46.1 µM), hits mostly activators | MCF 10A DNA re-replication, Hoechst nuclear intensity, 48 h | 350,000 tested, 2.9% active; note: nearly all actives have a fitted effect of over 50% in size
a7 integrin act = activators of alpha7 integrin expression for muscular dystrophy | alpha7betagal myoblasts, beta-gal FDG fluorescence, 48 h | Potency, µM (titrated, usually from 38.3 µM), actives largely listed as activators | 350,000 tested, 0.064% active | AID 624291; note: nearly all actives have a fitted effect of over 60% in size
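Alpha7betagal+/- myoblasts (passage 13) were plated 16-24 hr, then exposed to compounds (1:260 dilution of DMSO stock) for 48 hours at 37C. After MPER lysis, β-galactosidase reporter activity was read as FDG fluorescence (ex 480/em 540) after 30 minutes.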
Mito fusion act = blocks mitochondrial division or promotes mitochondrial fusion | 320,000 tested, 0.23% active | AID 485298 | Potency, µM (highest dose often 46.1 µM), actives largely listed as activators | S. cerevisiae fusion-defective mutant growth rescue, CellTiterGlo 48 h; note: nearly all actives have a fitted effect of over 45% in size
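Luminescent cell viability in 1536-well qHTS format served as the measure of rescued growth in ts fusion-mutant S. cerevisiae cultured on non-fermentable YPEG for 48 hours at 37C.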
A-T KAP1 phos = potential ataxia-telangiectasia treatments restoring KAP-1 phosphorylation | F2112 A-T fibroblasts, KAP-1 phosphorylation AlphaLISA; neocarzinostatin DNA damage 30 min before lysis | Potency, µM (titrated, usually from 57.5 µM), actives largely listed as activators | 320,000 tested, 0.19% active; note: nearly all actives have a fitted effect of over 45% in size
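hTERT-immortalized A-T patient fibroblasts (F2112), 500 cells/well in OPTI-MEM, 1% FBS, got compounds for 60 min, then NCS for 30 min at 37C. Lysates were then assayed for phospho-KAP-1 by AlphaLISA (anti-pKAP1 donor, anti-KAP1 acceptor beads), 6 hr at 25C.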
Large screens that a line does not name were inactive. Calls come from the whole dose curve; as a rule, active = well fitted activation curve with a large enough effect; inconclusive = small, poorly fitted or top-dose-only effect; inactive = no such curve, though single readings can be large or run the other way.

CCOC(=O)CSc1nc2sc3c(c2c(=O)[nH]1)CC(C)(CC)OC3 (stereo not drawn)	none
O=C(CC(Nc1ccccc1)C(=O)O)c1ccccc1 (stereo not drawn)	none
O=C(NCc1ccc(F)cc1)C1CCC(CNS(=O)(=O)c2cccs2)CC1 (stereo not drawn)	none
Fc1c(F)c(F)c(/C=N/NC(=S)Nc2cccnc2)c(F)c1F	SW480 rereplic inconclusive, MCF10A rereplic 11µM
Cc1ccc(C(c2nnnn2Cc2ccccc2)N2CCN(Cc3ccccc3)CC2)cc1 (stereo not drawn)	MCF10A rereplic 16µM (no result: A-T KAP1 phos)
N#CCc1cnc2ccccc2n1	none
O=C(NCCCN1CCOCC1)c1ccc(/C=C2\Oc3ccccc3N(Cc3ccccc3F)C2=O)cc1	SW480 rereplic inconclusive, MCF10A rereplic 5.2µM
C=CCN(C(=O)CSC1=NC(=O)CN1C(C)=O)c1nc(C)c(-c2ccccc2)s1	MCF10A rereplic 12µM
CCOC(=O)c1sc(-c2ccc(C(F)(F)F)cc2)nc1O	SW480 rereplic 16µM, MCF10A rereplic 16µM
Cc1cccc(OCc2nc(C#N)c(NCc3ccc4c(c3)OCO4)o2)c1	MCF10A rereplic inconclusive, Mito fusion act 7.1µM
Cc1ccc(S(=O)(=O)Nc2cccc(C(=O)NCc3cccnc3)c2)cc1F	SW480 rereplic 6.5µM, MCF10A rereplic 2.9µM
Cn1cnc2c(cnn2C)c1=O	none (no result: Mito fusion act, A-T KAP1 phos)
COc1ccccc1C#CC1=CC(=O)CC(C)(C)C1	none (no result: SW480 rereplic, MCF10A rereplic, Mito fusion act, A-T KAP1 phos)
CCOC(=O)CC1C(=O)NC2CCCCC2N1C(=O)Nc1ccc(Cl)cc1 (stereo not drawn)	none
CC(CC(=O)c1cccs1)CC(=O)c1cccs1	SW480 rereplic 16.4µM, MCF10A rereplic 18.4µM
COC(=O)C1CN(C(=O)c2ccc(OC(F)F)cc2)c2ccccc2O1 (stereo not drawn)	none
CCCCN(C)CC(O)Cn1cc(/C=C/C(=O)c2cccs2)c2ccccc21 (stereo not drawn)	SW480 rereplic 23µM, MCF10A rereplic 16µM
Fc1cccc(-c2nnn3c2nc(Cl)c2ccccc23)c1	SW480 rereplic 5.8µM, MCF10A rereplic 2.6µM
CCOC(=O)C1=C(C)Nc2sc(C(=O)c3ccc(OC)cc3)c(N)c2C1c1ccc(C(=O)OC)cc1 (stereo not drawn)	SW480 rereplic 13µM, MCF10A rereplic 12µM
Cc1nc(N2CCCCC2)c2c(C)c(C(=O)Nc3ccccc3C(F)(F)F)sc2n1	MCF10A rereplic inconclusive
COc1ccc2c(c1)[C@H]1[C@H](CO2)[C@H](c2ccccc2)[C@]2(C)C(=O)Nc3cc(C)ccc3C(=O)N12	SW480 rereplic inconclusive, MCF10A rereplic inconclusive (no result: Mito fusion act)
Cc1noc(NS(=O)(=O)c2ccc(NC(=O)CSc3nc4c(cc3C#N)CCC4)cc2)c1C	MCF10A rereplic inconclusive
Oc1c(Br)cc(Br)cc1CNc1cnc2ccccc2c1	MCF10A rereplic 23µM
CCCn1nnnc1NCc1ccccc1OCc1ccc(F)cc1	SW480 rereplic inconclusive, MCF10A rereplic 23µM
CCCCCSc1nnc(-c2ccccc2NC(C)=O)c(=O)[nH]1	none
COCC(C)NC(=O)C(C)N1c2cccc3cccc(c23)S1(=O)=O (stereo not drawn)	none
COc1ccc(NC(=O)N(C)C[C@@H]2OCc3cnnn3CCCC(=O)N([C@@H](C)CO)C[C@H]2C)cc1	none (no result: SW480 rereplic, MCF10A rereplic, Mito fusion act, A-T KAP1 phos)
CCCCC[C@]12Cc3cc(OC)c(OC)cc3C(O1)c1c(cc(C)n(-c3ccccc3)c1=O)O2	none (no result: SW480 rereplic, MCF10A rereplic, a7 integrin act)
COc1ccc(C2c3cc4c(cc3OC(NNC(N)=O)C2C)OCO4)cc1 (stereo not drawn)	SW480 rereplic inconclusive, MCF10A rereplic inconclusive (no result: Mito fusion act, A-T KAP1 phos)
Cc1cccc(NS(=O)(=O)c2ccc(C)c(C(=O)NC3CCN(Cc4ccccc4)CC3)c2)c1	MCF10A rereplic inconclusive (no result: Mito fusion act, A-T KAP1 phos)
CCN(CC)S(=O)(=O)c1cccc(-c2nnc(SCc3nc4ccccc4s3)o2)c1	MCF10A rereplic inconclusive
NNC(=O)CNC(=O)C12CC3CC(CC(C3)C1)C2	none
CCSc1nc2ccc(C)cc2cc1C#N	none
COC(=O)C(=Cc1ccc(-c2ccsc2C(=O)OC)o1)C(=O)OC	SW480 rereplic 5.8µM, MCF10A rereplic 26µM
COc1ccccc1CNC(=O)c1cc(-c2ccncc2)nc2c(Cl)cccc12	SW480 rereplic inconclusive
CC(C)(C)C(=O)N1CCC[C@H]1C(O)(c1ccccc1)c1ccccc1	SW480 rereplic inconclusive, Mito fusion act 35µM
O=C(Nn1c(C2CCCCC2)nc2ccccc2c1=O)c1ccc(Cl)c([N+](=O)[O-])c1	MCF10A rereplic 7.3µM
CC(C)(C)NC(=O)CCN(/N=C/c1ccc([N+](=O)[O-])o1)C1=NS(=O)(=O)c2ccccc21	SW480 rereplic 13µM, MCF10A rereplic 23.1µM
CC(=O)Nc1ccc(NC(=O)CSc2nnnn2-c2ccc(F)cc2)cc1	A-T KAP1 phos 3.16µM
Fc1ccc(-c2nnn3c2nc(NCc2ccccc2)c2ccccc23)cc1	SW480 rereplic inconclusive, MCF10A rereplic inconclusive
O=C(C1CCN(S(=O)(=O)N2CCOCC2)CC1)N1CCN(c2ccc(F)cc2)CC1	Mito fusion act 35µM
CC(C)OC(=O)C(=O)NNc1ccccc1	MCF10A rereplic 10µM
CCOC(=O)c1c(-c2ccc(C)cc2)cn2ccccc12	MCF10A rereplic inconclusive, A-T KAP1 phos 31.6µM
COc1cc2c(cc1OC)[C@@H](NC(=O)CCC1CCCCC1)[C@H](O)C2	none (no result: Mito fusion act)
CC(=O)N1CCc2c(sc(NC(=O)c3ccc(S(=O)(=O)N(C)CC4CCCO4)cc3)c2C(N)=O)C1 (stereo not drawn)	none (no result: SW480 rereplic, MCF10A rereplic, Mito fusion act, A-T KAP1 phos)
CC(C)C(OC(=O)Cn1nnc2ccccc21)C(=O)NC1CCCC1 (stereo not drawn)	none
CCOc1ccc(C(=O)NCC(=O)OCC(=O)N(C)CC(=O)Nc2ccccc2CC)cc1OCC	none (no result: Mito fusion act, A-T KAP1 phos)
Cc1ccc(NC2=C(N3CCOCC3)C(=O)c3ccccc3C2=O)cc1	none (no result: A-T KAP1 phos)
O=C(NCc1cccnc1)c1cccc(S(=O)(=O)Nc2ccc(F)cc2)c1	none
Cc1ccc(NS(=O)(=O)c2ccc(C3CCCCC3)cc2)cc1	MCF10A rereplic 23µM, A-T KAP1 phos inconclusive
Cc1ccc(N2C(=O)c3cccc4c([N+](=O)[O-])ccc(c34)C2=O)c2cccnc12	SW480 rereplic 2.1µM, MCF10A rereplic 2.6µM
Cc1ccc(-c2csc(NC(=S)NC(=O)/C=C/c3ccco3)n2)cc1	MCF10A rereplic 1.6µM
